Measurements as given in PubChem BioAssay.
A number with no mark means an inactive call. Activity calls are given as the source filed them.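 The calls were made as follows: active = viability at or under a set limit in both replicates, limit being median viability minus 3 SD (cut at about 48% in these data, passing the limit was not always enough); inconclusive = at or under the limit in just one replicate; inactive = at or above the limit in both replicates.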

assay: growth inhibitors of H69AR lung tumor, primary screen, human, duplicate replicates (AID 580); conditions: H69AR lung tumor cells viability, ATP luminescence, 72 h; at 10 µM; stronger effect = lower value;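 also: 100% = mean luminescence of untreated wells and 0% = no signal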

SMILES	viability
O=C(NCCN1CCCCCC1)c1ccc(CS(=O)(=O)c2ccc(Br)cc2)o1	91%
Cc1ccc(S(=O)(=O)NCCOC(=O)Nc2sc(=S)n(C)c2C)cc1	101%
COc1ccccc1CC(=O)Nc1ccc(OC)c(OC)c1	89.6%
CCN(CC)C(=O)C1CCCc2c1[nH]c1ccc(Cl)cc21 (stereo not given)	76.6%
CCOC(=O)N1CCC(NC(=O)C2CCCN(C(=O)c3cc4sccc4n3C)C2)CC1 (stereo not given)	94.8%
CCOC(=O)c1[nH]c(C)c(C(=O)Nc2ccc(Cl)cc2)c1C	85.9%
O=C(NC(=O)c1cccc(F)c1)OC[C@@H]1CCCN2CCCC[C@H]12	96.5%
COc1ccccc1-n1c(=O)[nH]c2c(C(N)=O)nc(-c3cccnc3)nc21	69.9%
CC1(C)CC(=O)c2cnc(NC(=O)Cc3ccc(Cl)cc3)nc2C1	100%
CC(C)(NC(=O)N1CCCC1)c1cccc(C(C)(C)NC(=O)N2CCCC2)c1	95.5%
COc1ccc(NC(=O)C2CCCN(S(=O)(=O)c3cccc4cccnc34)C2)cc1OC (stereo not given)	67.5%
CCOc1ccc(CCN2C(=O)C3C4C=CC(C4)C3C2=O)cc1OCC (stereo not given)	87.9%
COc1ccc(S(=O)(=O)N2CCN(c3ccc(C)cc3C)CC2)cc1OC	97.2%
O=C(C1CCN(c2nnc(-n3cccc3)s2)CC1)N1CCc2ccccc2C1	77.9%
CCOc1cc(C2C3=C(CCCC3=O)N(C)C3=C2C(=O)CCC3)cc(Cl)c1O	104%
O=C(OCN1C(=O)c2ccccc2C1=O)C1CCCCC1	87.6%
Cc1ccc2cccc(SCC(=O)N3CCOCC3)c2n1	90.7%
c1ccn2c(SCc3ccc4c(c3)OCCO4)nnc2c1	92.1%
c1ccc(C(Cc2nc(-c3ccccn3)no2)c2ccccc2)cc1	95.2%
COC(=O)C(C)Sc1nnc2n(-c3cccc(C)c3)c(=O)c3c4c(sc3n12)CCCC4 (stereo not given)	83.1%

SMILES	viability
Cc1ccc(-c2noc(CN3C(C)CCCC3C)n2)cc1 (stereo not given)	89.3%
CCn1c(SCC(=O)Nc2ccc(Cl)cc2)nnc1C1CC1	74.7%
COc1ccc(C2CC(c3ccco3)n3ncnc3N2)cc1 (stereo not given)	95.4%
COc1ccc(NC(=O)c2cc(C3CC3)on2)c(OC)c1	91.2%
COc1cc(OC)c2c(c1)OC(c1ccc(OC)c(OC)c1)C(O)C2=O (stereo not given)	90.9%
N#CCCN(Cc1cccnc1)C(=O)Nc1ccc(Cl)c(Cl)c1	91.2%
O=C(c1cccc(F)c1)N1CCc2ccccc21	98.9%
COc1ccc(NC(=O)C2CCCCN2S(=O)(=O)c2ccc(F)cc2)cc1 (stereo not given)	89.2%
CCN(CC)C(=O)Cn1ncc2c1-c1ccccc1OC2	100%
Cn1c(=O)oc2cc(S(=O)(=O)NC3CCN(Cc4ccccc4)CC3)ccc21	108%
COCCOC(=O)c1[nH]c2c(c1C)C(=O)CC(c1ccco1)C2 (stereo not given)	23.6% (active)
COc1ccccc1NC(=O)N(C1CCCC1)C1CCN(C(C)=O)CC1	88.3%
COc1cc(C(=O)Nc2cccc(-c3nncn3C)c2)cc(OC)c1OC	89%
CCCCN(CC)CCNC(=O)c1cc2c(C)nc3ccccc3c2o1	85.3%
Clc1ccc(SCCCCn2ccnc2)cc1	99.2%
CCOC(=O)N1CCC(N2C(=O)c3ccccc3C2Nc2cc(Cl)c(OC)cc2OC)CC1 (stereo not given)	78.2%
O=C(Cn1nc(Cc2cccnc2)c2ccccc2c1=O)NCC1CCCO1 (stereo not given)	92.2%
CCn1cc(SCC(=O)NCC2CCCO2)c2ccccc21 (stereo not given)	85.5%
Cc1noc(C)c1S(=O)(=O)N1CCN(Cc2ccc3c(c2)OCO3)CC1	95.4%
CCOC(=O)c1ccc(N2Cc3cc(C)c(C)cc3C2)cc1O	97.3%
